Results with a measured potency or affinity are listed apart.
system: Candida albicans; conditions: 20 µM

SMILES	Inhibition [%]
COc1cc(/N=N/c2ccccc2C(=O)O)ccc1O	-1.22
Cc1ccc(/N=N/c2c(O)c3ccccc3[nH]c2=O)c(S(=O)(=O)N(C)C)c1	-0.31
C=C1S/C(=N\c2c(C)cccc2Cl)N(C(=O)c2sc3ccccc3c2Cl)C12CCCCC2	5.73
NC(=N\c1ccc(N)cc1)/C(N)=N/c1ccc(N)cc1	0.22
CCOC(=O)c1[nH]c(CO)c(C(=O)OCC)c1C	9.36
CCC12CCCN3CCc4c(n(c5ccccc45)C(O)(C(=O)OC)C1)C32 (stereo not drawn)	0.39
CC(C)C(=O)Nc1cccnc1	0.24
O=C(c1ccccc1)c1ccc(Sc2ccc([N+](=O)[O-])cc2)cc1	2.18
COc1ccccc1/C=C(\C#N)C(=O)O	6.96
COc1ccc2c(n1)Sc1nc3ccccc3nc1N2	3.02
CCOC(=O)Nc1csnn1	5.16
CC1(C)CC2(C)OC2C2(C1)N=N/C(=N/c1ccccc1)O2 (stereo not drawn)	-0.47
CC1=CC(=O)CC(C)(C)C1(O)/C=C/C(C)=C/C(=O)O (stereo not drawn)	5.51
CCN(CC)CCN1C(=O)c2cccc3cc(N)cc(c23)C1=O	-0.17
CCCn1cnc2c(S)nc(N)nc21	-1.47
CN(C)S(=O)(=O)c1ccccc1N=C=S	4.38
O=c1ccn2c(n1)SC(c1ccccc1)C2 (stereo not drawn)	4.6
COc1cccc2nc3cc(C)c(C)cc3nc12	1.48
COC(=O)Cc1[nH]c(Cl)nc1C(N)=O	1.21

SMILES	Inhibition [%]
COc1cc(/C=N/N=c2\[nH]c3c(=O)n(C)c(=O)n(C)c3[nH]2)ccc1O	48.3
CCCCSc1[nH]cnc2nncc1-2	4.01
Nc1ccc(/C=C/c2ccc3ncccc3c2)cc1	2.51
Cc1cc2c3ccccc3ncn2n1	5.02
CCOC(=O)c1cnc(SCC)nc1O	0.68
Cc1cccc2cc3cccc(C)c3nc12	0.25
COC(=O)C1(C(=O)OC)C2C(=O)C3C(C21)C3(C(=O)OC(C)(C)C)C(=O)OC(C)(C)C (stereo not drawn)	0.63
Nc1c(Cl)ncnc1NCCO	2.14
O=C(Nc1cccc(Cl)c1)Nn1cnnc1	3.98
Cc1ccc(S(=O)(=O)N(C)C)cc1[N+](=O)[O-]	0.81
COc1ccc2[nH]c(-c3ccccc3)cc2c1	6.65
S=C1SCN(CCc2ccccc2)CN1CCc1ccccc1	31.3
CSc1c(N(C)C)c(=O)c1=S	1.7
C#CC(C)OCC1CNC(=S)O1 (stereo not drawn)	4.06
CCC(C)NC(=O)c1cccc(C)c1 (stereo not drawn)	3.19
[O-][n+]1ccc(CC(O)(C(F)(F)F)C(F)(F)F)cc1	4.37
N#Cc1cnn(-c2cccc(Cl)c2)c1-n1cccc1	9.39
O=C(O)c1cc2cc(OCc3ccccc3)ccc2[nH]1	9.61
c1ccc2c(c1)nnn2-c1ccncc1	1.59
